Source: PubChem BioAssay
HepG2 viability: kills HepG2 cells in TGF-b inhibitor counter-screen; HepG2 CAGA-GFP viability, ATP luminescence, 18 h; Potency, µM (highest dose often 46.1 µM), for the others: at the highest dose activity change, negative = cytotoxicity, actives largely listed as cytotoxic; actives 0.76% (n = 410,000); AID 588856
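CellTiter-Glo luminescence gave cytotoxicity after 18 hours at 37 degrees C. The cells were HepG2 CAGA-GFP in 1% FBS DMEM, stimulated with 500 pg/mL TGF-beta after compound addition. %Activity was normalised to no-cell wells (complete cell-killing) and DMSO (no toxicity), and curves were fitted and classified.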
S2 tox: viability counter-screen for ATXN expression inhibitors; AID 651635; actives 0.49% (n = 400,000); S2 cells (HEK-293 line with an ATXN2-luciferase reporter) viability, CellTiter-Fluor protease fluorescence, 24 h; Potency, µM (titrated, usually from 56.7 µM), hits mostly cytotoxic; further: nearly all actives have a fitted effect of over 40% in size
HT1080 IDH1KD tx: kills HT-1080 cells with IDH1 knockdown; HT-1080 IDH1 knockdown viability, ATP luminescence, 48 h; Potency, µM (top dose mostly 46.1 µM), without a hit: at the highest dose activity, negative = toxicity, actives largely listed as cytotoxic; actives 2% (n = 360,000); AID 686971;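 further: 0% = DMSO wells and -100% = cell-free medium wells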
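After a 2 h attachment period, IDH1KD HT-1080 cells took pin-transferred compound for 48 h at 37 °C; ATP-based luminescence after 10 min room-temperature reagent incubation reported viability.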
TGFb SMAD3 inh: TGF-b pathway inhibition; HepG2 CAGA-GFP TGF-b/SMAD3 reporter, GFP fluorescence, 18 h; TGF-beta stimulated, 500 pg/mL final; Potency, µM (series often up to 46.1 µM), without a hit: at the top dose activity, negative = inhibition, hits mostly inhibitors; actives 1.2% (n = 410,000); AID 588855; further: on the % scale 0 is the no-effect control and ±100 the full control effect; nearly all actives have a fitted effect of over 65% in size
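Inhibition of TGF-beta-driven CAGA-GFP reporter expression in HEPG2 cells is measured by cellular GFP fluorescence after 18 h stimulation with 500 pg/mL recombinant TGF-beta in 1% FBS medium at 37 degrees C.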
ATXN2 expr inh: inhibitors of ATXN2 expression. HEK-293 ATXN2-luciferase reporter, luminescence, 24 h. Potency, µM (doses to about 57 µM), inactives show top-dose activity change, negative = inhibition, hits mostly inhibitors. actives 0.72% (n = 360,000). AID 1745845; further: on the % scale 0 is the no-effect control and ±100 the full control effect; nearly all actives have a fitted effect of over 55% in size
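qHTS (up to 57 uM final) was run with 24 h compound exposure of reporter cells at 37 °C. Each well was multiplexed: SteadyGlo luminescence measured ATXN2-luciferase expression after a fluorogenic Gly-Phe-AFC viability readout (25 uM final).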
HT1080-NT tox: kills 2HG-producing HT-1080-NT fibrosarcoma cells | Potency, µM (series often up to 46.1 µM), for inactives: at the top dose activity, negative = less viability, usual class: cytotoxic | HT-1080-NT fibrosarcoma viability, CellTiter-Glo ATP luminescence, 48 h | actives 1.6% (n = 360,000);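 further: NT is the 2HG producing partner of a matched IDH1 knockdown line; 0% = DMSO-treated cells and -100% = media-only wells without cells; nearly all actives have a fitted effect of over 55% in size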
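750 cells/well, RPMI + 5% FBS; 2 h settle, compound pin-transfer, 48 h at 37 degrees C. CellTiter-Glo 10 min RT, luminescence. Normalized to DMSO and media-only wells.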
* marks the source's active call; other numbers are inactive results; i = inactive; ? = inconclusive; nt = no result shown; ! = not confirmed by another sample; [ ] = another dose, or the depositor's remark. Shown are actives, neighbours in structure and some others; about 3.9% of the full set was active somewhere. The call rests on the fitted dose curve; in most records, active means well fitted curve in the direction sought with a large enough effect; inconclusive means small, poorly fitted or top-dose-only effect, or another doubt; inactive means no such curve, though single readings can be large; an effect the other way counts as inactive or inconclusive. Potency means the concentration at half of the fitted maximal effect.

SMILES	HepG2 viability	S2 tox	HT1080 IDH1KD tx	TGFb SMAD3 inh	ATXN2 expr inh	HT1080-NT tox
O=C(C1CCN(S(=O)(=O)Cc2ccccc2)CC1)N1CCN(c2ccccc2)CC1	-1%	i	nt	23%	-1%	nt
COCc1ccc(O)c2ncccc12	-77%	?	5.8µM*	1.6µM*	?	4.6µM*
COc1ccccc1CCC(=O)Nc1ccc2c(c1)c(=O)n(C)n2Cc1ccc(F)cc1	5%	i	5.8µM*	-9%	-20%	3.3µM*
Cc1cc(C)c(NS(=O)(=O)c2cc(-c3onc(C)c3C)ccc2C)c(C)c1	13%	nt	nt	-10%	nt	nt
NC[C@@H]1O[C@@H](O[C@H]2[C@@H](O)[C@H](O[C@@H]3[C@@H](O)[C@@H](N)C[C@H](N)[C@H]3O[C@H]3O[C@H](CN)[C@@H](O)[C@@H](O)[C@H]3N)O[C@H]2CO)[C@H](N)[C@@H](O)[C@@H]1O	nt	i	nt	nt	2%	nt
Cc1cc(Cl)ccc1OC(C)C(=O)N1CCCN(C(=O)C(C)Oc2ccc(Cl)cc2C)CC1 (configuration not stated)	-5%	?	21µM*	?	?	18µM*
Nc1ccc(C(=O)c2cccs2)cn1	8%	i	-7%	-5%	nt	2%
NS(=O)(=O)c1ccc(N/N=C2/CCCCC2C2CCCCC2)c([N+](=O)[O-])c1 (configuration not stated)	-115%	?	?	?	?	18µM*
Cc1ccc(NC(=O)c2cnn(-c3ccccc3)c2NC(=O)c2ccco2)cc1C	13µM*	i	-2%	-2%	29%	-1%
COc1ccc(CN2COc3ccc4c(C)cc(=O)oc4c3C2)cc1	4%	nt	nt	10%	-3%	nt
Cc1ccc(Nc2cc(C)nc3c(C)cccc23)cc1	-21%	i	?	?	-4%	?
COc1ccc(C(CCNCc2ccccc2)c2ccc(F)cc2)cc1 (configuration not stated)	-60%	i	16µM*	18µM*	-31%	?
CCn1c(-c2ccccc2F)nc2cc(NC(C)=O)cc(C(=O)NC(c3ccccn3)C(F)(F)F)c21 (configuration not stated)	nt	i	nt	nt	nt	nt
OC(CNCCC(c1ccccc1)c1ccccc1)COc1ccccc1 (configuration not stated)	-109%	?	23µM*	?	?	?
CCc1ccc(NC(=O)CCn2c(-c3ccc(OC)cc3)cc(C(C)=O)c2C)cc1	-16%	nt	nt	-22%	nt	nt
COc1ccc(OC)c(NC(=O)CN(C)S(=O)(=O)c2ccc3[nH]c4c(c3c2)CCCC4)c1	-32%	?	nt	?	?	nt
C=CCn1c(COc2cccc(C)c2C)nnc1SCC(=O)N1CCN(c2ccccc2)CC1	-69%	i	-33%	4.5µM*	?	-25%
O=C(/C=C1\NC2(CCCC2)Cc2ccccc21)C(=O)N/N=C/c1ccccc1O	-36%	?	?	?	?	23µM*
Cc1ccc(Cc2c(-c3ccco3)nc3c(C)cc(Br)cn23)cc1	-103%	?	15µM*	?	10%	26µM*
CC(=O)c1ccc(Nc2nc(-c3sc(C)nc3C)cs2)cc1	-11%	?	2.9µM*	-3%	nt	?
CCOC(=O)c1ccc(NC(=O)c2ccc(=O)n(Cc3cccc(C)c3)c2)cc1	-41%	i	nt	-18%	?	nt
CCOC(=O)N1CCN(Cc2ccc3c(c2)CN(C(=O)c2sc(C)nc2C)CCO3)CC1	nt	i	nt	nt	nt	nt
COc1ccc(Nc2nc(C)nc3c2oc2ccccc23)c(OC)c1	-23%	i	29µM*	-18%	-21%	18µM*
CN1C/C(=C/c2ccccc2[N+](=O)[O-])C(=O)/C(=C\c2ccccc2[N+](=O)[O-])C1	-32%	nt	3.7µM*	3.2µM*	?	2.9µM*
O=C(NCCCN1CCOCC1)c1ccc2c(c1)N(Cc1cccc(Cl)c1)C(=O)c1ccccc1S2	11µM*	nt	nt	?	nt	nt
SMILES	HepG2 viability	S2 tox	HT1080 IDH1KD tx	TGFb SMAD3 inh	ATXN2 expr inh	HT1080-NT tox
Cc1cc(C)c(NC(=O)Cn2c(=O)nc(-c3ccccc3)c3cc(Cl)ccc32)c(C)c1	0%	nt	nt	-4%	nt	nt
Cc1cccc(/C=N\NC(=O)c2ccc(Cl)cc2)c1O	-43%	i	3.3µM*	-21%	?	?
CCN(CC)CCNC(=O)c1cnn(-c2ncc3c(n2)-c2ccc(OC)cc2CC3)c1C	nt	i	nt	nt	nt	nt
NC(Cc1ccc(C(F)(F)F)cc1)c1csc(Nc2nccc(C(F)(F)F)n2)n1 (configuration not stated)	-105%	i	?	?	?	?
O=C(CN1C(=O)c2ccccc2S1(=O)=O)c1ccc(Cl)cc1Cl	-7%	i	0%	-5%	2µM*	10%
NS(=O)(=O)OCC1CCCCC1	5%	i	6%	0%	10%	13%
O=C1CCCc2c1[nH]c1ccc(CN3CCCCC3)cc21	-28%	i	10µM*	-5%	70%	?
CC(C)C[C@H](NC(=O)c1[nH]cnc1C(=O)Nc1ccc(CNC(=O)OC(C)(C)C)cc1)C(=O)OC(C)(C)C	-55%	nt	18µM*	?	0%	?
Cc1ccc(CN2[C@H](C)[C@H](c3ccccc3)OCCS2(=O)=O)cc1	1%	nt	nt	-24%	nt	nt
CN(C(=O)CC(=O)Nc1ccc2nc3n(c(=O)c2c1)CCCCC3)c1ccccc1F	-2%	i	nt	0%	1%	nt
C/C(=N\NC(=O)c1cccs1)c1c(O)cc(C)oc1=O	21%	i	0%	1%	62%	-1%
Cc1cc(-c2n[nH]c(=S)n2/N=C/c2ccc(Cl)c([N+](=O)[O-])c2)n[nH]1	0%	i	4.6µM*	-14%	-19%	6.5µM*
COC1=C(Nc2ccc(OC)cc2)C(=O)c2ccccc2C1=O	-58%	?	-15%	16µM*	3%	-6%
CCCCn1c2c(c(=N)c3ccccc31)CCC2	0%	i	-15%	-16%	-7%	?
N#Cc1ccc(/C=C2/C=Cc3ccccc32)cc1	5%	nt	nt	-20%	nt	nt
Cc1ccc(CSC2=Nc3ccccc3C3=NC(CC(=O)NC4CCCCC4)C(=O)N23)cc1 (configuration not stated)	-12%	nt	nt	nt	nt	nt
COc1ccc(C(CCN(Cc2ccc(OC)c(OC)c2)C(C)=O)c2ccccc2)cc1 (configuration not stated)	-24%	?	-45%	-8%	nt	-19%
CCOC(=O)c1ccc(N2C(=O)c3n[nH]c(C)c3C2c2ccccc2OC)cc1 (configuration not stated)	-41%	?	nt	?	0%	nt
CCOc1cc(/C=C/C(=O)c2ccc3c(c2)OCCO3)ccc1OCC(=O)N(C)C	-30%	i	18µM*	-28%	?	?
Cc1cc(N/N=C/c2ccc(N(C)C)cc2)c2ccccc2n1	-9%	i	-5%	-17%	nt	2%
Cc1cccc2c1-c1sc(C(=O)N3CCN(c4ccc(F)cc4)CC3)cc1CO2	-6%	i	nt	-16%	-7%	nt
